Experimental data reported in PubChem BioAssay (Tox21).
Unmarked numbers belong to inactive results. Active and inactive are the calls of the source. Calls follow the shape of the dose curve; as a rule, active = well fitted curve in the direction sought with a large enough effect in the repeat runs; inconclusive = weak or mixed curves; inactive = flat fitted curve, though single readings scatter.

experiment: qHTS assay to test for compound auto fluorescence at 590 nm (red) in HEK293 cells (AID 720679); conditions: red autofluorescence 540/590 nm; series mostly up to 91.3 µM
Excerpt: National Center for Advancing Translational Sciences [NCATS]
NIH Chemical Genomics Center [NCGC]
U.S. Environmental Protection Agency [EPA]
National Institutes of Environmental Health Sciences [NIEHS]
National Toxicology Program [NTP]
U.S. Food and Drug Administration [FDA]
Compound auto fluorescence often interferes with screening of the compound library against various biological targets and signaling pathways. Some of these compounds may have fluorophoric properties. Such properties may interfere with the assay outputs resulting in false positives and/or negatives. To decrease such complications and ensure the compound activities are relevant in terms of biological response, the Tox21 10K compound library was screened for auto fluorescence.
From the fluorophores used as reporter signals in our screening assays, the auto fluorescence equivalencies of compounds against three fluorophores have been evaluated: Triamterene, Fluorescein and Rose Bengal sodium for blue, green and red fluorescence, respectively. The fluorescence intensities were measured using Excitation/Emission wavelengths at 405/460nm, 485/535nm and 540/590nm for blue, green and red labels, respectively. This assay includes the red fluorescence data.
Tox21 Assay Protocol Summary:
2,000 HEK293 cells in 5 uL of culture medium containing 10% dialyzed FBS per well were dispensed into black wall/clear bottom 1536-well plates using a Multidrop Combi Dispenser (Thermo Scientific). The assay plates were incubated for 4-5 hr at 37C to allow cell attachment to the well bottom, followed by the transfer of 23 nL compound or DMSO vehicle by a pintool work station (Kalypsys, San Diego, CA). After the assay plates were incubated overnight at 37C and 5% CO2, fluorescence intensities in the assay plates were measured by an Envision (PerkinElmer, Shelton, CT) plate reader using three labels for measuring blue, green and red fluorescence at […] 460, 535 and 590nm respectively.
% is scaled to controls: 0 for no effect and ±100 for the full control effect.

SMILES	outcome	fluorescence, % of fluorescent control
CN1C(=O)[C@@H](NC(=O)c2cc3ccccc3[nH]2)N=C(c2ccccc2)c2ccccc21	inactive	–
CC(=O)[O-].CC(=O)[O-].CC(=O)[O-].[Sb+3]	–	0.24% [at 3.72 µM]
CC(=O)[O-].CC(=O)[O-].O.O.[Zn+2]	inactive	–
CCCCCCC[CH2][Sn]([Cl])([Cl])[CH2]CCCCCCC	inactive	–
Cc1c([N+](=O)[O-])c(C)c([N+](=O)[O-])c(C(C)(C)C)c1[N+](=O)[O-]	inactive	–
O=C(O)[C@H](O)[C@@H](O)C(=O)O	inactive	–
CC(C)N(C(=O)SC/C(Cl)=C/Cl)C(C)C	inactive	–
CCNS(=O)(=O)C(F)(F)C(F)(F)C(F)(F)C(F)(F)C(F)(F)C(F)(F)C(F)(F)C(F)(F)F	inactive	–
C=CCOC(=O)c1ccccc1N	inactive	–
CNC(=O)O/N=C(\C)C(C)S(C)(=O)=O (stereo not given)	inactive	–
COC(=O)c1ccccc1S(=O)(=O)NC(=O)Nc1nc(C)nc(OC)n1	inactive	–
C=CC(=C)C	inactive	–
CC1(C)C(C=C(Cl)Cl)C1C(=O)OC(C#N)c1ccc(F)c(Oc2ccccc2)c1 (stereo not given)	inactive	–
N#Cc1ccc(N(CC(N)=O)CC(F)(F)F)cc1C(F)(F)F	inactive	–
CC(=O)[O][Pb]([c]1ccccc1)([c]1ccccc1)[c]1ccccc1	inactive	–
ClC1=C(Cl)[C@]2(Cl)[C@H]3[C@H]([C@@H]4C=C[C@H]3C4)[C@@]1(Cl)C2(Cl)Cl	inactive	–
CNC(=O)CSP(=O)(OC)OC	inactive	–
CCn1cc[n+](C)c1 (tested in a mixture with another compound)	inactive	–
COP(=S)(NC(C)C)Oc1ccc(C)cc1[N+](=O)[O-] (stereo not given)	inactive	–
c1csc(-c2ccc(-c3cccs3)s2)c1	inactive	–

SMILES	outcome	fluorescence, % of fluorescent control
CCN(CC)C(=O)N[C@@H]1C=C2c3cccc4[nH]cc(c34)C[C@@H]2N(C)C1	inactive	–
O=C(N[C@@H]1N=C(c2ccccc2F)c2cccc3c2N(CC3)C1=O)c1cc2ccccc2[nH]1	inactive	–
C#CCO	inactive	–
O=[N+]([O-])c1cc(C(F)(F)F)c(Cl)c([N+](=O)[O-])c1Nc1ncc(C(F)(F)F)cc1Cl	inactive	–
O=C(NC(=O)c1c(F)cccc1F)Nc1ccc(Oc2ccc(C(F)(F)F)cc2Cl)cc1F	inactive	–
CSC(C)(C)/C=N/O	inactive	–
C[C@H]1[C@H](c2ccc(Cl)cc2)SC(=O)N1C(=O)NC1CCCCC1	inactive	–
CCCCN(CCCC)C(=S)S	inactive	–
c1ccc(N=NNc2ccccc2)cc1	inactive	–
[Cl][Hg][c]1ccccc1	inactive	–
Clc1cc(Cl)c(-c2cc(Cl)c(Cl)cc2Cl)cc1Cl	inactive	–
N#CC(C#N)=NNc1cccc(Cl)c1	inactive	–
CC1CN1 (stereo not given)	inactive	–
CCCCON=O	inactive	–
O.O.O.O.O.O.O.O=S(=O)([O-])[O-].[Co+2]	inactive	–
CCOP(=O)(Sc1ccccc1)Sc1ccccc1	inactive	–
Clc1c(Cl)c(Cl)c(Cl)c(Cl)c1Cl	–	-0.0042% [at 3.72 µM]
CCCCN(CCCC)C(=S)[S-].CCCCN(CCCC)C(=S)[S-].[Ni+2]	inactive	–
CN(C)C(=S)SSC(=S)N(C)C	inactive	–
CCC(C)c1cccc(C(C)CC)c1O (stereo not given)	inactive	–
